# Reference: PubChem BioAssay AID598 (SRMLSC, 2007)
# Among all 85,000 compounds or so, about 5,100 (6%) were called active.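 Rule for the calls: active = viability at or below 40%; inactive = viability above 40%.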 The entries come from a sample that favours actives as a whole.
# Experiment: proliferation blockers of H69AR lung cancer cells, primary screen, cell-based, human, 86K library (AID 598);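 note: multidrug resistant small cell line overexpressing MRP-1 efflux transporter; 100% = mean luminescence of untreated control wells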
# Conditions: H69AR lung tumor viability, ATP luminescence, 72 h; at 10 µM; stronger effect = lower value
row,SMILES,viability
1,O=C1Nc2cc(Cl)c(Cl)cc2N(O)N1c1cc(Cl)cc(Cl)c1,102% (inactive)
2,CCN(CC(=O)NC1CCS(=O)(=O)C1)c1nc(-c2cccnc2)nc2ccccc12 (stereo unspecified),89.7% (inactive)
3,COc1ccc(-c2nnc(SCC(=O)c3ccc4c(c3)OCCO4)o2)cc1,102% (inactive)
4,CC(=O)c1ccc(Oc2cc(C)nc(-n3nc(C)cc3C)n2)cc1,23.4% (active)
5,COC(=O)C1=C(C)N=C2SC(C)C(=O)N2C1/C=C/c1ccccc1 (stereo unspecified),85.8% (inactive)
6,CC(=O)CCS(=O)(=O)c1ccc(C)c(C)c1,1.25% (active)
7,COc1cc(C(=O)Nc2nccs2)cc(OC)c1OC,84.2% (inactive)
8,CCCC(C)C(=O)Nc1ccc(NC(C)=O)cc1 (stereo unspecified),103% (inactive)
9,Cc1c(-c2ccccc2)nc(N)c(C#N)c1-c1cccs1,77% (inactive)
10,Cc1ccc(-c2noc(CSc3nnc(-c4cccs4)n3C)n2)cc1,98.8% (inactive)
11,O=C(Nc1ncc2c(n1)CC(c1ccco1)CC2=O)c1ccc(Cl)cc1 (stereo unspecified),80.7% (inactive)
12,COc1ccc2oc(=O)c(C(=O)N3CCN(c4ccccc4F)CC3)cc2c1,108% (inactive)
13,CC(C)CCNC(=O)CC1C(=O)N(Cc2ccccc2)C(C)c2nc3ccccc3n21 (stereo unspecified),102% (inactive)
14,O=C(Nc1ccc(S(=O)(=O)N2CCc3ccccc3C2)cc1)c1ccccc1,69% (inactive)
15,Cn1c(COc2ccc(Cl)cc2)nc2ccccc2c1=O,77.5% (inactive)
16,COc1cccc(OCc2cc(/C=N/NC(=O)c3nc(Cl)c(Cl)c(N)c3Cl)ccc2OC)c1,19.7% (active)
17,COc1ccc(OC)c(-n2nnnc2SCC(=O)Nc2cc(C)ccc2OC)c1,75.6% (inactive)
18,CCOC(=O)c1cc2cc(-c3c(C(=O)OCC)oc4cc(O)cc(O)c4c3=O)ccc2o1,16.6% (active)
19,COc1ccc(C2=NO[C@@H]3C(=O)N(Cc4ccccc4)C(=O)[C@H]23)cc1OC,95.8% (inactive)
20,O=C(CSCc1c(F)cccc1Cl)NCC1CCCO1 (stereo unspecified),90.5% (inactive)
21,COc1ccc(-n2nnnc2SCC(=O)c2ccc(OC)c(OC)c2)cc1,92% (inactive)
22,Cc1ccc(NC(=O)CSCC(=O)N2CCOCC2)cc1,93.9% (inactive)
23,CCOc1ccc(S(=O)(=O)NCCSc2ccccc2)cc1,105% (inactive)
24,Cc1cccc(N2CCN(C(c3ccc(N(C)C)cc3)c3nnnn3C(C)(C)C)CC2)c1C (stereo unspecified),83.3% (inactive)

row,SMILES,viability
1,Cc1cccc(C(=O)N2CCCN(C(=O)c3cccc(C)c3)CC2)c1,94.6% (inactive)
2,Cc1cccc(C(=O)Nc2ccccc2N2CCN(c3ccc(F)cc3)CC2)c1,89.6% (inactive)
3,CCOCN(C(=O)Cn1c(C(C)O)nc2ccccc21)c1c(C)cccc1CC (stereo unspecified),62.8% (inactive)
4,CC(C)NC(=O)C(=O)NCCN1CCN(S(=O)(=O)c2ccc(Cl)cc2)CC1,94.6% (inactive)
5,CCn1c(=O)cc(O)c2ccccc21,83.1% (inactive)
6,CCOC(=O)c1cnn(Cc2ccccc2Cl)c1N,96.2% (inactive)
7,Cc1ccc2c(c1)N(CC(=O)N(Cc1ccccn1)Cc1ccco1)C(=O)C(C(C)C)O2 (stereo unspecified),35% (active)
8,CCOc1ccc(-n2c(N)c(C(=O)NCC3CCCO3)sc2=S)cc1 (stereo unspecified),94.8% (inactive)
9,COc1ccc(S(=O)(=O)N2CCC(C(=O)N3CCc4ccccc4C3)CC2)cc1OC,88.7% (inactive)
10,CCOc1ccc(NC(=O)c2ccccc2NS(C)(=O)=O)cc1,94.1% (inactive)
11,CCc1ccc(CNC(=O)CCc2nc(-c3cccs3)no2)cc1,98.2% (inactive)
12,Cc1ccc(OCC(O)CN2CCN(CC(O)COc3ccc(C)cc3Cl)CC2)c(Cl)c1 (stereo unspecified),1.96% (active)
13,O=C(NCCc1ccccc1)c1ccc(OCCOc2ccccc2)cc1,87.8% (inactive)
14,COc1ccccc1CNS(=O)(=O)c1ccc(C)cc1,86.8% (inactive)
15,Clc1cccc(-c2nc3nc4ccccc4nc3n2Cc2ccco2)c1,34.4% (active)
16,CC(N=Cc1nc(-c2ccccc2)oc1O)c1ccccc1 (stereo unspecified),94.3% (inactive)
17,O=c1c2ccccc2nnn1CSc1nnnn1-c1ccccc1,83.4% (inactive)
18,Cc1ccccc1NC(=O)Cc1nnc(SCC(=O)N2CCN(c3ccccc3)CC2)n1C,94% (inactive)
19,O=C(CSc1nnc(-c2ccco2)n1-c1ccccc1)NCCc1ccccc1,82% (inactive)
20,O=C(NCc1ccco1)c1cc(-c2cccnc2)nc2ccc(Cl)cc12,68.3% (inactive)
21,CC(=O)c1ccc(OCCN2CCOCC2)cc1,85.9% (inactive)
22,C=C(C)CSc1nnc(-c2ccc(C)cc2)n1N,99.4% (inactive)
23,Cc1ccc(Cn2ccc(NC(=O)c3cc(C(C)C)on3)n2)cc1,95% (inactive)
24,CCOC(=O)c1c(NC(=O)CSc2nnc(CNc3ccc(C)cc3C)o2)sc(C)c1C,92.8% (inactive)

row,SMILES,viability
1,COc1ccc(S(=O)(=O)NCc2ccc(C(=O)N(C)Cc3ccco3)cc2)cc1,76.5% (inactive)
2,CSc1ccc(-c2c(C#N)c(N)nc3c2c(C)nn3-c2ccccc2)cc1,57.5% (inactive)
3,O=C(Nc1ccccc1)Nc1ccccc1C(=O)NCc1ccco1,99.2% (inactive)
4,Cc1c(NC(=O)CSc2cccc3cccnc23)c(=O)n(-c2ccccc2)n1C,0.71% (active)
5,Cc1cc(NC(=O)Nc2ccccc2)n(-c2ccccc2)n1,92.7% (inactive)
6,Cc1cc(C)cc(N(CC(=O)Nc2c(C)n(C)n(-c3ccccc3)c2=O)S(C)(=O)=O)c1,93.1% (inactive)
7,COC(=O)CSc1nc(C)c2ccc(OC)cc2n1,86.5% (inactive)
8,COc1ccc(S(=O)(=O)Nc2ccc3oc(C)c(C(C)=O)c3c2)cc1,18.7% (active)
9,CCOC(=O)Cc1csc(NC(=O)CSc2nnc(-c3cccnc3)n2Cc2ccco2)n1,100% (inactive)
10,CC(C)C(OC(=O)c1cccs1)C(=O)NC1CCCCC1 (stereo unspecified),101% (inactive)
11,CCOC(=O)c1c(C)[nH]c(C(=O)COc2ccc3c(c2)OCO3)c1C,81.1% (inactive)
12,COc1ccccc1NC(=O)C1=C(C)Nc2nnnn2C1c1cccc(Br)c1 (stereo unspecified),45.1% (inactive)
13,CCOc1ccccc1Oc1cn[nH]c1-c1ccc(OC)cc1O,16.2% (active)
14,c1ccc(-n2ncc3c2ncn2c(C4CCCCC4)nnc32)cc1,105% (inactive)
15,COC(=O)Nc1c(C)n(C)n(-c2ccccc2)c1=O,99.9% (inactive)
16,COC(=O)c1cccc(N(C(=O)c2ccco2)C(C(=O)NC2CCCC2)c2ccco2)c1 (stereo unspecified),32.4% (active)
17,O=C(c1cccc(C(=O)N2CCN(c3ccc(F)cc3)CC2)c1)N1CCN(c2ccc(F)cc2)CC1,70.1% (inactive)
18,Nc1c(C(=O)NCc2ccccc2)nnn1Cc1cccc(Cl)c1,26.7% (active)
19,O=C(CC1(O)C(=O)N(CN2CCOCC2)c2ccccc21)c1ccccc1 (stereo unspecified),79.9% (inactive)
20,CC(C)c1nc2ccc(C(=O)O)cc2[nH]1,94.4% (inactive)
21,O=C(Nc1ccc(Cl)cc1)c1cc2nc(C3CC3)cc(C(F)(F)F)n2n1,79.5% (inactive)
22,CCC(=O)NC(Nc1nc2ccc(C)cc2s1)(C(=O)OC)C(F)(F)F (stereo unspecified),82.5% (inactive)
23,Oc1ccc(-c2onc3ccc(Cl)cc23)cc1,98.2% (inactive)
24,CCOC(=O)c1cnc(SCC(=O)Nc2ccccc2C(=O)OC)nc1N,87.2% (inactive)

row,SMILES,viability
1,Cc1cccc(Nc2ccccc2C(=O)NCc2ccco2)c1C,15.7% (active)
2,Cc1nn(-c2ccccc2)c2sc(C(=O)N(Cc3ccco3)C(C)C(=O)NC(C)(C)C)cc12 (stereo unspecified),7.03% (active)
3,O=C(COc1cc(Cl)c(Cl)cc1Cl)NC(=O)NC1CCCC1,90.7% (inactive)
4,O=C(CCN1CCc2ccccc2C(O)(c2ccccc2)C1)c1ccc2c(c1)OCCO2 (stereo unspecified),-0.08% (active)
5,CCOc1ccc2c(c1)C(c1ccc(C)cc1)=NNC(c1ccc(C)cc1)=N2,21% (active)
6,COc1ccc(OC)c(NC(=O)CN2CCN(C(=O)c3ccco3)CC2)c1,73.5% (inactive)
7,CC(=O)c1cccc(NC(=O)Nc2ccc(C)cc2)c1,95.3% (inactive)
8,CCCCCCOc1ccc(OC(=O)c2cccnc2)cc1,99.5% (inactive)
9,CCNCCC(=O)N1c2ccccc2Sc2ccc(NC(=O)OCC)cc21,78.6% (inactive)
10,COCCNS(=O)(=O)c1cc(Br)ccc1OC,106% (inactive)
11,CCN(CC)C(=O)CSc1nnc(-c2cccc(OC)c2)o1,76.1% (inactive)
12,CCn1c(CNC(=O)c2ccccc2)nnc1SCC(=O)N1CCN(c2ccccc2)CC1,90.4% (inactive)
13,CCN(CC)CCCNC(=O)CCc1ccccc1,97.4% (inactive)
14,Cc1cc(SCC(=O)c2ccccc2)nc(SCC(=O)c2ccccc2)n1,72.1% (inactive)
15,CCN(CC)CCn1c(=S)[nH]c2ncccc2c1=O,101% (inactive)
16,Cc1nc2ccc(C(=O)O)cc2[nH]1,91.7% (inactive)
17,CC[C@]1(O)CC2CN(CCc3c([nH]c4ccccc34)[C@@](C(=O)OC)(c3cc4c(cc3OC)N(C=O)[C@H]3[C@@](O)(C(=O)OC)[C@H](OC(C)=O)[C@]5(CC)C=CCN6CC[C@]43[C@@H]65)C2)C1 (stereo partly specified),31.9% (active)
18,C=C(C)Cn1c(SCC(=O)NCc2ccco2)nc2sc3c(c2c1=O)CCC3,49.4% (inactive)
19,Cc1ccc(SC(=O)COc2ccc(C)c(C)c2)cc1,16.4% (active)
20,O=C(Nn1cc(C(=O)N2CCN(c3ccccc3F)CC2)c2ccccc2c1=O)c1cnccn1,34.7% (active)
21,COc1ccc(C2=NOC(C(=O)NCc3ccco3)C2)cc1OC (stereo unspecified),28.7% (active)
22,CCOc1ccc(C(=O)NC2CCN(C(=O)Nc3ccccc3OC)CC2)cc1,79% (inactive)
23,COCCNC(=O)Cn1cc(C(=O)c2cccs2)c2ccccc21,88.3% (inactive)
24,C/C(=N\NS(=O)(=O)c1ccc(Br)cc1)c1cccs1,110% (inactive)
